Measurements: PubChem BioAssay AID624305 (National Center for Advancing Translational Sciences (NCATS), 2012)
Inconclusive results are not listed. Activity calls are given as the source filed them. Calls follow the shape of the dose curve; as a rule, active = well fitted activation curve with a large enough effect; inconclusive = small, poorly fitted or top-dose-only effect; inactive = no such curve, though single readings can be large or run the other way.

experiment: qHTS assay for re-activators of p53 using a Luc reporter: Hit Validation; conditions: p53-responsive luciferase reporter cells, luminescence, H1299 line expressing heat-sensitive Ala138Val p53; series mostly up to 46.1 µM; activation: at the top concentration; also: nearly all actives have a fitted effect of over 75% in size; as to activation: 0% is about no effect
Procedure, shortened: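 Hit confirmation with a 1:5 dilution series, at 37 deg C for 24 hrs, in H1299 cells co-expressing temperature-sensitive p53-A138V and p53-responsive luciferase. Nocodazole served as control; luminescence read after 10 min with detection reagent.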
Potency is read from the fitted curve at half-maximal effect.

activation, inactive:
CC1(C)CC(=O)CC(=O)/C1=N\Nc1c(Cl)cc(Cl)cc1Cl 11.5%
Cc1ccc(S(=O)(=O)CNC(=O)c2ccccc2)cc1 -11.5%
O=C(CCc1nc(-c2ccccc2F)no1)NC1CCCCCC1 -13.5%
COc1ccc(NC(=O)/C(Cl)=C(/Cl)S(=O)(=O)Cc2ccc(C)cc2)cn1 -94.3%
COc1ccc(C(C#N)N2N=C(c3ccccc3)CC2c2ccccc2)cc1OC (stereo not drawn) -1.56%
CCOC(=O)c1ccc2ncc(C(=O)OCC)c(NCc3ccco3)c2c1 1.04%
Cc1cccc(-n2c(O)c(C=Nc3ccccc3N)c(=O)[nH]c2=O)c1 39.1%
COc1ccccc1OCCn1nnc2ccccc21 36.5%
CC(C)(C)NC(=O)C(c1ccc(Cl)cc1)N(CCO)C(=O)c1snc(C(N)=O)c1N (stereo not drawn) -2.08%
Cc1ccc(NC(=O)C2CCCO2)cc1[N+](=O)[O-] (stereo not drawn) 12%
CCN1CCN(/C=N/c2nc3c(s2)CCCC3)CC1 -13%
O=C(Nc1ccc(COc2ccccc2)cc1)c1cccc([N+](=O)[O-])c1 21.9%

Potency, active:
CC(C)(C)OC(=O)N1CCC(C(=O)Nc2ccc3c(c2)CCC3)CC1 23.1 µM
Cc1cc(C(=O)Nc2nc3c(s2)CCCC3)cs1 0.231 µM
COCCCN(C(C)=O)c1nc(-c2ccc(OC)cc2)cs1 2.31 µM
C=CCOc1c(OC)cc(/C=N/Nc2cccc(C(=O)O)c2)c(Br)c1Br 13 µM
CC(C)/C=C1\CC/C(=C\c2ccc(N(C)C)cc2)C1=O 2.91 µM
O=C(N/N=C/c1cn(-c2ccccc2)nc1-c1cc2ccccc2o1)c1ccccc1Br 7.31 µM
